Hit rate of the full screen: of about 39,000 compounds, about 3,300 (8.5%) were called active. The sample as a whole holds a higher share of actives than the screen did.
tested on: HepG2; assay: cytotoxicity call (relative viability < 0.9); conditions: 10 µM

How did the cytotoxicity call turn out when `C[C@@H]1CN([C@H](C)CO)C(=O)c2cccc(NC(=O)C3CCOCC3)c2O[C@@H]1CN(C)Cc1ccncc1` was run?
The cytotoxicity call was “inactive”.

How did the cytotoxicity call turn out when `O=C(OOC(=O)c1ccccc1)c1ccccc1` was run?
Its cytotoxicity call is “active”.

How did the cytotoxicity call turn out when `CC(C)C(=O)Nc1ccc([N+](=O)[O-])c(C(F)(F)F)c1` was run?
The cytotoxicity call was “active”.

With `COc1ccccc1C(=O)Nc1ccc2c(c1)C(=O)N(C)[C@@H]1CC[C@H](CC(=O)NCCc3ccncc3)O[C@@H]1CO2` as the compound, how does the cytotoxicity call read?
The cytotoxicity call was “inactive”.

Which cytotoxicity call does the source give for `CCS(=O)(=O)N1C[C@]2(C1)CN([C@@H](CO)c1c2c2ccc(cc2n1C)OC)C(=O)c1ccc(cc1)F` here?
Its cytotoxicity call is “inactive”.

With `COc1cccc(C(=O)Nc2ccc3c(c2)C(=O)N(C)[C@H]2CC[C@H](CC(=O)NCC(F)(F)F)O[C@@H]2CO3)c1` as the compound, how does the cytotoxicity call read?
Its cytotoxicity call is “inactive”.

How did the cytotoxicity call turn out when `C[C@@H]1CCCCO[C@@H](CN(C)Cc2ccccc2)[C@H](C)CN([C@@H](C)CO)C(=O)c2cc(NS(=O)(=O)c3ccc(Cl)cc3)ccc2O1` was run?
The cytotoxicity call was “inactive”.

For `Cc1noc(C)c1S(=O)(=O)Nc1ccc2c(c1)C(=O)N([C@@H](C)CO)C[C@H](C)[C@@H](CN(C)S(=O)(=O)c1cn(C)cn1)OCCCC[C@H](C)O2`, which cytotoxicity call is on record?
The cytotoxicity call was “inactive”.

Which cytotoxicity call does the source give for `C[C@@H]1CN([C@@H](C)CO)C(=O)c2cc(C#CCN(C)C)cnc2O[C@H]1CN(C)Cc1ccc(C(=O)O)cc1` here?
Its cytotoxicity call is “inactive”.

`COc1ccc(CN(C)C[C@H]2Oc3c(NC(=O)c4ccc(-c5nccs5)cc4)cccc3C(=O)N([C@@H](C)CO)C[C@H]2C)cc1` was tested. Which cytotoxicity call did it give?
Its cytotoxicity call is “inactive”.

For `CC(=O)N[C@@H]1[C@@H](O)[C@H](O)[C@@H](CO)O[C@H]1O`, which cytotoxicity call is on record?
Its cytotoxicity call is “inactive”.

`C[C@@H]1CN([C@H](C)CO)C(=O)c2cc(NC(=O)Nc3ccc(C(F)(F)F)cc3)ccc2O[C@@H](C)CCCCO[C@H]1CN(C)C(=O)Nc1ccc(C(F)(F)F)cc1` was tested. Which cytotoxicity call did it give?
The cytotoxicity call was “active”.

How did the cytotoxicity call turn out when `COc1ccc(-c2cc(=O)c3ccccc3o2)cc1` was run?
Its cytotoxicity call is “inactive”.

For `Cc1ccc(S(=O)(=O)N(C)C[C@H]2Oc3ncc(Br)cc3C(=O)N([C@H](C)CO)C[C@@H]2C)cc1`, which cytotoxicity call is on record?
Its cytotoxicity call is “inactive”.

Which cytotoxicity call does the source give for `CCCCCCCCNC[C@@H](O)[C@H](O)[C@@H](O)[C@@H](O)CO` here?
The cytotoxicity call was “inactive”.

For `CO[C@H]1CN(C)C(=O)c2cc(NS(=O)(=O)CC(F)(F)F)ccc2OC[C@@H](C)N(C(=O)c2ccc3c(c2)OCO3)C[C@H]1C`, which cytotoxicity call is on record?
The cytotoxicity call was “inactive”.

How did the cytotoxicity call turn out when `C[C@@H]1CN([C@H](C)CO)C(=O)c2cc(NC(=O)C3CCCCC3)ccc2O[C@@H](C)CCCCO[C@H]1CN(C)C(=O)Nc1cccc2ccccc12` was run?
Its cytotoxicity call is “inactive”.

For `C[C@@H]1CCCCO[C@H](CN(C)C(=O)Nc2cccc3ccccc23)[C@@H](C)CN([C@@H](C)CO)C(=O)c2cc(NS(C)(=O)=O)ccc2O1`, which cytotoxicity call is on record?
The cytotoxicity call was “inactive”.

How did the cytotoxicity call turn out when `Cc1cc2nc3c(=O)[nH]c(=O)nc-3n(CC(O)C(O)C(O)CO)c2cc1C` (configuration not stated) was run?
Its cytotoxicity call is “inactive”.

For `C[C@@H]1CN([C@@H](C)CO)C(=O)c2cc(NC(=O)NC3CCCCC3)ccc2O[C@@H](C)CCCCO[C@H]1CN(C)C(=O)C1CCCCC1`, which cytotoxicity call is on record?
Its cytotoxicity call is “active”.

From the antibiotic and cytotoxicity screens of Wong et al. (2023)
